# Calls of active or inactive are those of the source. How the source made its calls: active means hit-call score of the fitted dose curve at least 0.9, where 1 is the maximum; inactive means score below 0.9.
# Legend:
# Conditions in all cases: mRNA level, 48 h; actives raise or lower the signal
# [1] = read-out: Early growth response protein 1 (EGR1) transcription factor, EGR1 (gene 1958); assay: LTEA_HepaRG_EGR1: Life Technologies and Expression Analysis (LTEA) Assay for Early growth response protein 1 (EGR1) transcription factor using HepaRG (AID 2283490)
# Summary of the method: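 HepaRG, 48 h exposure, 8-pt half-log series from 100 uM, 0.5% DMSO vehicle; EGR1 transcript by TaqMan qRT-PCR (Fluidigm array), housekeeping-normalized; bidirectional fit relative to DMSO baseline.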
# [2] = read-out: Ezrin (EZR), EZR (gene 7430); assay: LTEA_HepaRG_EZR: Life Technologies and Expression Analysis (LTEA) Assay for Ezrin (EZR) using HepaRG (AID 2283491)
# Summary of the method: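 EZR transcript levels came from Fluidigm qRT-PCR and were normalized to three housekeeping genes after 48 h chemical exposure of HepaRG cells. Dosing used an 8-point half-log series with a 100 uM top concentration in 0.5% DMSO, tested in duplicate; both directions were fitted versus vehicle.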
# [3] = read-out: Fatty Acid-Binding Protein 1 (FABP1), FABP1 (gene 2168); assay: LTEA_HepaRG_FABP1: Life Technologies and Expression Analysis (LTEA) Assay for Fatty Acid-Binding Protein 1 (FABP1) using HepaRG (AID 2283494)
# Summary of the method: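 qRT-PCR readout of FABP1 transcript (normalized to three housekeeping genes) after 48 h chemical exposure of HepaRG cells; eight concentrations, half-log steps, max 100 uM, 0.5% DMSO vehicle; gain or loss fitted relative to DMSO baseline.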
# [4] = read-out: Glutathione S-Transferase (GSTA2), GSTA2 (gene 2939); assay: LTEA_HepaRG_GSTA2: Life Technologies and Expression Analysis (LTEA) Assay for Glutathione S-Transferase (GSTA2) using HepaRG (AID 2283497)
# Summary of the method: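 qRT-PCR readout of GSTA2 transcript, normalized to three housekeeping genes, fitted bidirectionally against 0.5% DMSO baseline. Differentiated HepaRG cells received compound for 48 h at 8 concentrations (top 100 uM, half-log steps).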
# [5] = read-out: growth arrest and DNA damage 45 (GADD45G), GADD45G (gene 10912); assay: LTEA_HepaRG_GADD45G: Life Technologies and Expression Analysis (LTEA) Assay for growth arrest and DNA damage 45 (GADD45G) using HepaRG (AID 2283499)
# Summary of the method: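 Human hepatic HepaRG line treated 48 h with chemicals (eight concentrations, half-log steps from 100 uM); transcript induction or repression of GADD45G scored by qRT-PCR versus DMSO vehicle.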
# [6] = read-out: Glutamate-cysteine ligase regulatory (GCLM), GCLM (gene 2730); assay: LTEA_HepaRG_GCLM: Life Technologies and Expression Analysis (LTEA) Assay for Glutamate-cysteine ligase regulatory (GCLM) using HepaRG (AID 2283500)
# Summary of the method: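 GCLM expression quantified by qRT-PCR, normalized to three housekeeping genes, after 48 h chemical treatment of HepaRG cells in duplicate at 8 concentrations (top 100 uM, half-log steps, 0.5% DMSO). Changes fitted both directions against vehicle.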
# [7] = read-out: Glutathione S-transferase M3 (GSTM3), GSTM3 (gene 2947); assay: LTEA_HepaRG_GSTM3: Life Technologies and Expression Analysis (LTEA) Assay for Glutathione S-transferase M3 (GSTM3) using HepaRG (AID 2283501)
# Summary of the method: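 Changes in GSTM3 expression, an oxidative-stress marker, were scored by bidirectional curve fitting against 0.5% DMSO vehicle. Human HepaRG cultures received chemicals for 48 h in duplicate, highest concentration 100 uM with half-log dilutions.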
# [8] = read-out: Heat shock 70 kDa protein 1 (HSPA1A), gene 3303; assay: LTEA_HepaRG_HSPA1A: Life Technologies and Expression Analysis (LTEA) Assay for Heat shock 70 kDa protein 1 (HSPA1A) using HepaRG (AID 2283502)
# Summary of the method: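 HSPA1A expression measured by qRT-PCR with ACTB/GAPDH/POLR2A normalization; curves fitted in both directions relative to DMSO vehicle. Exposure: 48 h in HepaRG cells, duplicate 8-point half-log series from 100 uM, 0.5% DMSO, serum-free induction medium.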
# [9] = read-out: Hypoxia-inducible factor 1-alpha (Homo sapiens) (UniProt Q16665); assay: LTEA_HepaRG_HIF1A: Life Technologies and Expression Analysis (LTEA) Assay for Hypoxia-inducible factor 1 (HIF1A) Trancription factor using HepaRG (AID 2283503)
# Summary of the method: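 HIF1A transcript level read by qRT-PCR (ACTB, GAPDH, POLR2A normalization) after 48 h chemical exposure of HepaRG cultures. Eight half-log concentrations, top 100 uM, 0.5% DMSO vehicle, duplicates; bidirectional curve fit against DMSO baseline.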
# [10] = read-out: 3-Hydroxy-3-Methylglutaryl-CoA Synthase 2 (HMGCS2), HMGCS2 (gene 3158); assay: LTEA_HepaRG_HMGCS2: Life Technologies and Expression Analysis (LTEA) Assay for 3-Hydroxy-3-Methylglutaryl-CoA Synthase 2 (HMGCS2) using HepaRG (AID 2283504)
# Summary of the method: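 Expression of HMGCS2 in human HepaRG liver cells is measured by qRT-PCR 48 h after dosing (highest 100 uM, half-log series, 0.5% DMSO). Values come from bidirectional concentration-response fitting with DMSO as baseline.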
# HGF (gene 3082) = assay: LTEA_HepaRG_HGF: Life Technologies and Expression Analysis (LTEA) Assay for Hepatocyte Growth Facto (HGF) using HepaRG (AID 2283505)
# Summary of the method: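 Gain or loss of HGF mRNA in human HepaRG liver cells after 48 h chemical exposure; eight concentrations up to 100 uM with 0.5% DMSO vehicle, quantified by TaqMan qRT-PCR.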
# [11] = read-out: Insulin Like Growth Factor 1 (IGF1), IGF1 (gene 3479); assay: LTEA_HepaRG_IGF1: Life Technologies and Expression Analysis (LTEA) Assay for Insulin Like Growth Factor 1 (IGF1) using HepaRG (AID 2283506)
# Summary of the method: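 Expression measured by TaqMan qRT-PCR on a Fluidigm array, with three housekeeping genes for normalisation, after 48 h treatment of HepaRG cells. Top concentration 100 uM with half-log steps, 0.5% DMSO vehicle, bidirectional fit.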
# [12] = read-out: Intercellular Adhesion Molecule 1 (ICAM1), ICAM1 (gene 3383); assay: LTEA_HepaRG_ICAM1: Life Technologies and Expression Analysis (LTEA) Assay for Intercellular Adhesion Molecule 1 (ICAM1) using HepaRG (AID 2283507)
# Summary of the method: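 Gain or loss of transcript in HepaRG hepatic cells is quantified by qRT-PCR after 48 h chemical exposure (up to 100 uM, half-log steps), with DMSO as baseline.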
# [13] = read-out: Insulin-like growth factor-binding protein 1 (IGFBP1), IGFBP1 (gene 3484); assay: LTEA_HepaRG_IGFBP1: Life Technologies and Expression Analysis (LTEA) Assay for Insulin-like growth factor-binding protein 1 (IGFBP1) using HepaRG (AID 2283508)
# Summary of the method: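 mRNA induction or loss was quantified by qRT-PCR after 48 h chemical exposure of human HepaRG cells, with 0.5% DMSO as vehicle and baseline. Concentration-response over eight points up to 100 uM.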
# [14] = read-out: Interleukin 6 (IL6), IL6 (gene 3569); assay: LTEA_HepaRG_IL6: Life Technologies and Expression Analysis (LTEA) Assay for Interleukin 6 (IL6) using HepaRG (AID 2283509)
# Summary of the method: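 qRT-PCR read-out of IL6 transcript, normalized to three housekeeping genes, after 48 h chemical exposure of HepaRG cells; 8-point half-log series, top 100 uM, 0.5% DMSO vehicle. Bidirectional curve fitting against DMSO baseline.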
# [15] = read-out: Interleukin 6 Receptor (IL6R), IL6R (gene 3570); assay: LTEA_HepaRG_IL6R: Life Technologies and Expression Analysis (LTEA) Assay for Interleukin 6 Receptor (IL6R) using HepaRG (AID 2283510)
# Summary of the method: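 IL6R transcript level by qRT-PCR after 48 h chemical exposure (8-point, half-log, max 100 uM, 0.5% DMSO vehicle) of HepaRG cells in serum-free induction medium. Normalized to three housekeeping genes; curves fitted in both directions relative to DMSO.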
# Hypoxia-inducible factor 1-alpha (Homo sapiens), sequence (Q16665 whole entry, looked up): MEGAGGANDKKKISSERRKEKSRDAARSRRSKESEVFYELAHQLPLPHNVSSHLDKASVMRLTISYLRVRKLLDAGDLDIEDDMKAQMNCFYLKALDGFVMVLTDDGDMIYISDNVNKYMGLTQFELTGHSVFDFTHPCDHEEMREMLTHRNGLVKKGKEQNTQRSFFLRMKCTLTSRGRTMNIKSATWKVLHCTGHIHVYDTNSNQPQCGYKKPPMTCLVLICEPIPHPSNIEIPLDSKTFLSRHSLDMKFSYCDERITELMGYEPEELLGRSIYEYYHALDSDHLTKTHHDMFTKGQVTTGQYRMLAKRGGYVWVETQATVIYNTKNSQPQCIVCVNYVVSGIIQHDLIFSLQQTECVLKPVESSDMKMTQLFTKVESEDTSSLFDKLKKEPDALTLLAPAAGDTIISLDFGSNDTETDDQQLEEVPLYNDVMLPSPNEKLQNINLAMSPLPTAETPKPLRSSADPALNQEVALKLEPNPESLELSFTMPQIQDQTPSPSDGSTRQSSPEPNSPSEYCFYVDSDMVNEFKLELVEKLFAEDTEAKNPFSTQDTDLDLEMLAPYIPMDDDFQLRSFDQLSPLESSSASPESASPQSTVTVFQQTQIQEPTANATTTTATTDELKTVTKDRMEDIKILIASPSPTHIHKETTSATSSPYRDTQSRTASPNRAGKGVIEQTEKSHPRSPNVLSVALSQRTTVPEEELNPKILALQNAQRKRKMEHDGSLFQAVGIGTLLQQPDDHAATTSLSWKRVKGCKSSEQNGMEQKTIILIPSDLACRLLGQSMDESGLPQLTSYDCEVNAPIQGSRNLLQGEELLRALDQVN
structure (smiles),measurement,setting,value
O=C(c1ccccc1)c1ccccc1,outcome,[1],inactive
same,outcome,[2],inactive
same,AC50,[3],0.851 µM (active)
same,outcome,[4],inactive
same,outcome,[5],inactive
same,outcome,[6],inactive
same,outcome,[7],inactive
same,outcome,[8],inactive
same,outcome,[9],inactive
same,outcome,[10],inactive
same,outcome,HGF (gene 3082),inactive
same,outcome,[11],inactive
same,outcome,[12],inactive
same,outcome,[13],inactive
same,outcome,[14],inactive
same,outcome,[15],inactive
CS(=O)(=O)c1ccc([C@@H](CC2CCCC2)C(=O)Nc2cnccn2)cc1Cl,AC50,[1],83.9 µM (active)
same,outcome,[2],inactive
same,AC50,[3],63.4 µM (active)
same,AC50,[4],73.7 µM (active)
same,outcome,[5],inactive
same,AC50,[6],50 µM (active)
same,outcome,[7],inactive
same,outcome,[8],inactive
same,outcome,[9],inactive
same,AC50,[10],74.3 µM (active)
same,AC50,[11],32.8 µM (active)
same,AC50,[12],73.7 µM (active)
same,AC50,[13],75.2 µM (active)
same,outcome,[14],inactive
same,outcome,[15],inactive
